# Screens: PubChem, several laboratories
# A3G deaminase: APOBEC3G DNA deaminase inhibitors, primary screen, biochemical, fluorescence, single-stranded DNA substrate, uHTS; 330,000 compounds, 0.28% hits; DNA dC->dU-editing enzyme APOBEC-3G (Homo sapiens), Q9HC16; inhibition, % at 20 µM; recombinant A3G, ssDNA deamination FAM/TAMRA fluorescence;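 active means inhibition of at least 40% at 20 µM, with no more than 30% in the related APOBEC3A deaminase screen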
# A3A deaminase: APOBEC3A ssDNA deaminase inhibitors, primary screen, selectivity assay for APOBEC3G inhibitor project, biochemical, FAM/TAMRA oligo cleavage fluorescence; inhibition, % at 20 µM; recombinant A3A, FAM/TAMRA ssDNA deamination fluorescence; 330,000 compounds, 0.41% hits; DNA dC->dU-editing enzyme APOBEC-3A (Homo sapiens), P31941; AID 493011, 2011;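 active means at least 40% inhibition at 20 µM here, with at most 30% in a related deaminase screen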
# AHR activator: AHR activators, primary screen, cell-based, luminescence, luciferase reporter, human; activation, % at 5 µM; 320,000 compounds, 2.5% hits; AHR-responsive luciferase reporter cells; Aryl hydrocarbon receptor (Homo sapiens), P35869; in the data active means activation above about 47%
# NTR1 ag: agonists of human NTR1, primary screen, imaging, U2OS cells, beta-arrestin-GFP, high content; Neurotensin receptor type 1 (Homo sapiens), P30989; NTR1-U2OS beta-arrestin-GFP spot imaging, agonist mode; activation, % at 20 µM; 330,000 compounds, 0.17% hits;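 active means activation at or above 40% of the spot to cytoplasm intensity ratio, with at least 20 cells analyzed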
# AHR act cf: AHR activators, confirmation, cell-based, luminescence, luciferase reporter, human; human cells, AHR-responsive luciferase reporter; 2,300 compounds, 87% hits; AID 2845, 2010; activation, % at 9 µM; shares compounds with AHR activator; in the data active means activation above about 49%;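 further: HepG2 hepatoma cells carrying a DRE-driven firefly luciferase reporter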
# PXR act counter: human PXR activators, counter-screen for AHR activator project, cell-based, luciferase luminescence | shares compounds with AHR activator | 2,300 compounds, 88% hits | cell-based PXR reporter | activation, % at 11.6 µM; in the data active means activation above about 11%;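 further: human hepatoma DPX-2 cells expressing full-length human PXR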
# Target sequence (O75469 whole entry, looked up): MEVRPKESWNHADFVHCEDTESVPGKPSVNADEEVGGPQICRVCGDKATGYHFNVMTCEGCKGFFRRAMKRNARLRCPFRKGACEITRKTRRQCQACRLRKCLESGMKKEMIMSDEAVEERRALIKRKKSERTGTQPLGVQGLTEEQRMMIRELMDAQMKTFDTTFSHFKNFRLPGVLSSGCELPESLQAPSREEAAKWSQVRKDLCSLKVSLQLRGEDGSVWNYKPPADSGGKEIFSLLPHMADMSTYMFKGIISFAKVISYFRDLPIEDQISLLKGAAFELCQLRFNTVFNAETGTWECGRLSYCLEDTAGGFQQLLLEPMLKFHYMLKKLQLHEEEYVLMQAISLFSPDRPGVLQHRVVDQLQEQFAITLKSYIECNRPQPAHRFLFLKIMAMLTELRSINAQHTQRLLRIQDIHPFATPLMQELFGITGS
# Numbers stand for hits; - = inactive; . = no result given. Most compounds without a hit are left out; they make up all but 3.2% or so of the library.
SMILES,A3G deaminase,A3A deaminase,AHR activator,NTR1 ag,AHR act cf,PXR act counter
CCC(=O)N(CCc1ccccc1)Cc1cc2cc3c(cc2[nH]c1=O)OCO3,-,-,91.7,-,93.0,54.1
COCc1cc(=O)[nH]c(Nc2nc3ccccc3o2)n1,-,-,130,-,74,19
Cc1ccc2nc(SCC(=O)c3ccc(Cl)s3)[nH]c2c1,-,-,86.0,-,-,45.8
O=C(CSc1nnc(-c2ccccc2Cl)o1)N1CCOCC1,-,-,-,-,.,.
CCC(=O)Nc1nc(-c2ccccc2)ns1,-,-,102,-,84,32
COc1ccc(OC(C)C(=O)N(C)Cc2nc(-c3cccc(C)c3)no2)cc1 (configuration not stated),-,-,-,-,.,.
CCCN1C(=O)c2cc(C(=O)Nc3ccccc3OC)ccc2C1Nc1ccccc1OC (configuration not stated),-,-,94.3,-,65.4,72.2
Cc1cccc(-c2nnc(NC(=O)c3ccco3)s2)c1,-,-,164,-,129,54
O=C(NC1CC(=O)N(c2ccccc2)C1)C(=O)c1c[nH]c2ccccc12 (configuration not stated),-,-,-,-,.,.
Cc1nn(-c2ccc(Cl)cc2)c2[nH]c(=O)c(CNCc3ccc4c(c3)OCO4)cc12,-,-,88.4,-,82.9,36.3
Oc1oc(-c2ccccc2)nc1C=Nc1ccccc1,-,-,-,-,.,.
CN1CCSc2ccc(C(=O)Nc3ccc(Cl)cc3)cc21,-,-,215,-,135,70
Cc1nn(-c2ccccc2)c2[nH]c(=O)c(CNc3ccc(N4CCOCC4)cc3)cc12,-,-,-,-,.,.
CSc1ccc(C2Nc3ccccc3-c3cc(C)nn32)cc1 (configuration not stated),-,-,101,-,100,29
CCN(CC)c1ccc(/C=N/NC(=O)Nc2ccccc2)cc1,-,-,-,-,.,.
CC(C)Cn1c(N)c(C(=O)COC(=O)C2CC(=O)N(c3ccc4c(c3)OCCO4)C2)c(=O)n(C)c1=O (configuration not stated),-,-,-,-,.,.
Cn1c(SCC(=O)Nc2cccc(F)c2)nc2c([nH]c3ccccc32)c1=O,-,-,-,-,.,.
Cc1ccc(Cl)cc1NC(=O)NCc1ccccn1,-,-,-,-,.,.
FC(F)(F)c1cc(C(F)(F)F)n2nc(-c3sccc3-n3cccc3)cc2n1,-,-,-,-,.,.
CC(C)Nc1ccc(Cl)cc1[N+](=O)[O-],-,-,-,-,.,.
N/C(=N\OC(=O)c1ccccc1)c1ccccn1,-,-,-,-,.,.
CC(=O)N1CCn2c3c(c4cc(C)ccc42)CCCC31 (configuration not stated),-,-,-,-,.,.
Sc1oc(-c2ccccc2)cc1C=Nc1ccccc1,-,-,79,-,-,20
Cc1ccc2[nH]c3c(NCCN4CCOCC4)ncnc3c2c1,-,-,.,-,.,.
O=C(Nc1cccc(Cl)c1)Nc1ccnc(-c2cccnc2)n1,-,-,148.3,-,129.2,11.9
SMILES,A3G deaminase,A3A deaminase,AHR activator,NTR1 ag,AHR act cf,PXR act counter
O=C(CSc1nc2c([nH]c3ccccc32)c(=O)n1-c1ccccc1F)NCC1CCCO1 (configuration not stated),-,-,96,-,98,112
Cn1c(=O)n(C)c2cc(C(N)=O)ccc21,-,-,-,-,.,.
O=C(/C=C/c1ccc(S(=O)(=O)N2CCOCC2)cc1)NCCCn1ccnc1,-,-,-,-,.,.
CC(=O)Nc1ccc(/C=N/Nc2nc3ccccc3[nH]2)cc1,-,-,156.8,-,106.7,13.0
O=C(Nc1ccccc1)Nc1nc(-c2ccc(F)cc2)cs1,-,-,-,-,.,.
Clc1ccc2[nH]c3c(NCCCN4CCOCC4)ncnc3c2c1,-,-,82,-,-,37
Nc1nccc(-c2cccs2)n1,-,-,-,-,.,.
CCC(=O)N(Cc1ccc(C)cc1)Cc1cc2cc3c(cc2[nH]c1=O)OCO3,-,-,-,-,.,.
O=C(Nc1ccc(OC(F)(F)F)cc1)c1ccc2nc[nH]c2c1,-,-,96,-,137,12
CCCc1cc(=O)oc2cc(OCC(=O)NCc3cccs3)ccc12,-,-,87.2,-,-,43.8
COc1ccc(CCN2Cc3c(N)cccc3C2=O)cc1OC,-,-,83.1,-,-,12.3
Nc1c(C(=O)c2ccc(Cl)cc2)oc2ccccc12,-,-,113,-,169,16
Cc1cc(=O)n(CC(=O)NC2CC2)c2c1c(C)nn2-c1ccccc1,-,-,88,-,84,77
C/C(=N\N=c1/sc2ccccc2n1C)c1ccccn1,-,-,104.3,-,142.6,25.5
Nc1ccccc1C(=O)NNc1c2ccccc2nc2ccccc12,-,-,95.8,-,105.2,63.7
N#Cc1ccc(C23OCCN2CCn2nc4ccccc4c23)cc1 (configuration not stated),-,-,102.8,-,108.5,94.7
Cc1cc(S(=O)(=O)NCCCN2CCOCC2)c(Cl)cc1Cl,-,-,-,-,.,.
Nc1c(Br)cc2oc(-c3ccccc3)nc2c1Br,-,-,84.4,-,133.7,12.9
Cc1ccc(N(CC(=O)NC2CCCCC2)S(=O)(=O)c2cccs2)cc1,-,-,-,-,.,.
Cc1ccc(Nc2nc(N)c([N+](=O)[O-])c(N3CCOCC3)n2)cc1C,-,-,119,-,83,21
O=C(NC(Cc1ccccc1)C(=O)O)C1CCN(S(=O)(=O)c2ccccc2C(F)(F)F)CC1 (configuration not stated),-,-,-,-,.,.
O=C(NNC(=O)c1ccccc1-n1cccc1)c1ccccc1,-,-,81,-,93,12
Cc1cc(C)c(S(=O)(=O)Nc2ccc3c4c(cccc24)CC3)c(C)c1,-,-,-,-,.,.
CC(C)(C)c1cc(C2=CSC3=NCCN23)cc(C(C)(C)C)c1O,-,-,-,-,.,.
Cc1ccc(SCC(=O)Nc2nnc(C(C)(C)C)s2)cc1,-,-,-,-,.,.
CCOc1ccc(-c2cc(C)n3nc(C(N)=O)cc3n2)cc1,-,-,79,-,68,.
